From PubChem BioAssay (NCI) come the findings set out here.

Structures are written as SMILES. About 79,000 compounds went through this panel and 15% of them were active in at least one assay; those are over-represented in the sample as a whole. A number with no mark means an inactive call. Calls of active or inactive are those of the source. No stated cut-off is given here; in the data, active means growth inhibition above about 70%; inactive means the rest.

One assay is described as follows: NCI Yeast Anticancer Drug Screen. Data for the sgs1 mgt1 strain (AID 161).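 Further: 0% = growth of cultures given vehicle only.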 The settings on record: S. cerevisiae sgs1 mgt1 strain, at 50.0 µM, active compounds read high. Put shortly:
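Test agents were incubated with a DNA-repair-mutant yeast strain. Growth was then read and compared against vehicle-treated controls.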
Consider `CN=c1ncc2nc(-c3ccccc3)c(-c3ccccc3)n(C)c-2n1`, for which the growth inhibition is -7.45%.

For the molecule `O=C(O)/C=C/c1ccccc1Br`, the growth inhibition was 12.7%.

Regarding `CCCc1cccc[n+]1CC(=O)c1ccccc1`, the growth inhibition is 4.95%.

Take `CCCCCCCCCCCCCCCCOc1ccccn1`: the growth inhibition is -14.8%.

With `Cn1c2c(c3ccccc31)CCN(CCCCN1CCc3c(n(C)c4ccccc34)C1=O)C2`, the growth inhibition was -19.3%.

On to `CC[C@@H]1CN(C)[C@H]2Cc3c([nH]c4ccccc34)C(=O)C[C@H]1C2C(=O)OC` (stereo not given in full), for which the growth inhibition was -19.6%.

Consider `O=C(O)c1ccccc1/C=N\N(CCO)C1=NCCN1`, for which the growth inhibition was 13.9%.

With `COC(=O)C1=C(C)C(=O)[C@]23C(CCCC[C@H]12)C(=O)[C@H](C(=O)OC)C3C` (stereo not given in full), the growth inhibition is -11%.

For the molecule `N#CCCSc1nnc(N)s1`, the growth inhibition is -8.65%.

For `CCC1(O)c2ccccc2CCC1C` (stereo not given), the growth inhibition was -15.3%.

Regarding `O=S(=O)(c1ccccc1)c1ccccc1Br`, the growth inhibition is -3.3%.

In the case of `CC1=NCCN1CCN`, the growth inhibition is 23.8%.

On to `Clc1cc2nnn(C3CCCCO3)c2cc1Cl` (stereo not given), for which the growth inhibition is -23.4%.

Turning to `N#C/C(=N\NC(=O)c1ccccc1Cl)c1ccccc1Cl`, the growth inhibition was 83% (active).

Take `O=C1C2=Cc3ccccc3OC2(O)Oc2ccc(O)cc21` (stereo not given): the growth inhibition was -6.05%.

For `CCc1ccc([OH2+])c(C(=O)[O-])c1.CCc1ccc([OH2+])c(C(=O)[O-])c1.CCc1ccc([OH2+])c(C(=O)[O-])c1.CCc1ccc([OH2+])c(C(=O)[O-])c1.[Cu+2].[Cu+2]`, the growth inhibition is 21.6%.

Turning to `CCN(c1ccccc1)S(=O)(=O)c1ccc(Oc2ccccc2)c(N)c1`, the growth inhibition is 16.9%.

`COC1OC(COS(=O)(=O)c2ccc(C)cc2)C2OC(C)(C)OC2C1OS(=O)(=O)c1ccc(C)cc1` (stereo not given): the growth inhibition is -4.4%.

Take `c1ccc(-c2cc3c4ccccc4ccn3c2)cc1`: the growth inhibition was 20.2%.

With `NC(=O)N/N=C/c1cccc(O)c1O`, the growth inhibition is -24.7%.

Take `N#Cc1cc([N+](=O)[O-])ccc1NC(=O)C(=O)C(C(=O)c1ccc2ccccc2c1)C1OCc2ccccc21` (stereo not given): the growth inhibition is -2.85%.

`CCCCCCCCCCCCCCCCCCC(CO)CO`: the growth inhibition was -8.65%.

As to `C/C=C/C(=O)NN`, the growth inhibition is -4.65%.

For `COc1cc(C(=O)NN(C)C)cc(OC)c1OC`, the growth inhibition is -9.95%.

`N#CCCOC(=O)Nc1ccccc1`: the growth inhibition is -6.7%.

On to `CC1OC(n2ccc3ccc([N+](=O)[O-])cc32)C(O)C(O)C1O` (stereo not given), for which the growth inhibition was -32.7%.

On to `COC(=O)NCc1nc2cc3c[nH][nH]c3cc2n1`, for which the growth inhibition is 14.9%.

As for `C[S+]1Cc2nc3ccccc3n2C1c1c(F)cccc1F` (stereo not given), the growth inhibition was -1.75%.

For the molecule `C=CC1C(C(=O)Nc2ccccc2)CN1C` (stereo not given), the growth inhibition was -4.15%.

`COc1ccc(CN2CCCN(Cc3ccc(OC)cc3OC)C2c2cc(OC)ccc2OC)c(OC)c1`: the growth inhibition is 1.3%.

On to `CCCCCCCCOC(=O)Nc1cccc2ccccc12`, for which the growth inhibition was -2.6%.

Take `Nc1nc(O)c(N)c(=O)[nH]1`: the growth inhibition is -15.8%.

Regarding `c1ccn2cncc2c1`, the growth inhibition is 13.1%.

For the molecule `Cc1cc(N(CCC#N)CCC#N)ccc1C=Nc1ccc(C(=O)NN2C(=O)/C(=C/c3ccc(N(CCC#N)CCC#N)cc3)N=C2c2cc([N+](=O)[O-])ccc2Cl)cc1`, the growth inhibition is 2.6%.

For the molecule `CC1(C)N=C(C(N)=O)c2[nH]cnc2N1`, the growth inhibition was 12.8%.

With `COc1cc(OC)c(OC)cc1/C=N/N=C(\N)NO`, the growth inhibition is -1.95%.

For `CC1=CC(C(O)C(C)C)C(C)(Cc2ccc(C)cn2)NC1c1ccccc1` (stereo not given), the growth inhibition was 5.45%.

Take `CCN(CC)Cc1cc(OC)c(OC)c(OC)c1`: the growth inhibition is -6.6%.

In the case of `Cc1cc(=O)[nH]c(Nc2nc3ccccc3[nH]2)n1`, the growth inhibition is 6.7%.

On to `Oc1ccc(-c2csc(NNC3=NC/C(=C/c4ccc5c(c4)OCO5)S3)n2)cc1O`, for which the growth inhibition was 40.4%.

A short description of the next assay: NCI Yeast Anticancer Drug Screen. Data for the cln2 rad14 strain (AID 165).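 Further: 0% = growth equal to vehicle treated cultures.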 The settings on record: S. cerevisiae cln2 rad14 strain, at 50.0 µM, active compounds read high. A digest of the protocol:
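Test compounds were added to cln2 rad14 yeast cultures; inhibition of growth was then determined by comparison with vehicle treatment.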
Consider `CN=c1ncc2nc(-c3ccccc3)c(-c3ccccc3)n(C)c-2n1`, for which the growth inhibition is -42%.

As to `O=C(O)/C=C/c1ccccc1Br`, the growth inhibition was 8.3%.

Regarding `CCCc1cccc[n+]1CC(=O)c1ccccc1`, the growth inhibition is -51.5%.

Consider `CCCCCCCCCCCCCCCCOc1ccccn1`, for which the growth inhibition is -18.8%.

With `Cn1c2c(c3ccccc31)CCN(CCCCN1CCc3c(n(C)c4ccccc34)C1=O)C2`, the growth inhibition was 5.25%.

With `CC[C@@H]1CN(C)[C@H]2Cc3c([nH]c4ccccc34)C(=O)C[C@H]1C2C(=O)OC` (stereo not given in full), the growth inhibition is -47.3%.

`O=C(O)c1ccccc1/C=N\N(CCO)C1=NCCN1`: the growth inhibition is -25.1%.

As for `COC(=O)C1=C(C)C(=O)[C@]23C(CCCC[C@H]12)C(=O)[C@H](C(=O)OC)C3C` (stereo not given in full), the growth inhibition is -20.9%.

In the case of `N#CCCSc1nnc(N)s1`, the growth inhibition was 16.9%.

Regarding `CCC1(O)c2ccccc2CCC1C` (stereo not given), the growth inhibition is -29.9%.

Take `O=S(=O)(c1ccccc1)c1ccccc1Br`: the growth inhibition is -18.4%.

As for `CC1=NCCN1CCN`, the growth inhibition is 12.9%.

Take `Clc1cc2nnn(C3CCCCO3)c2cc1Cl` (stereo not given): the growth inhibition is -12.3%.

As for `N#C/C(=N\NC(=O)c1ccccc1Cl)c1ccccc1Cl`, the growth inhibition is 82.2% (active).

Consider `O=C1C2=Cc3ccccc3OC2(O)Oc2ccc(O)cc21` (stereo not given), for which the growth inhibition was -2%.

Turning to `CCc1ccc([OH2+])c(C(=O)[O-])c1.CCc1ccc([OH2+])c(C(=O)[O-])c1.CCc1ccc([OH2+])c(C(=O)[O-])c1.CCc1ccc([OH2+])c(C(=O)[O-])c1.[Cu+2].[Cu+2]`, the growth inhibition is 29.3%.

In the case of `CCN(c1ccccc1)S(=O)(=O)c1ccc(Oc2ccccc2)c(N)c1`, the growth inhibition was 12.5%.

With `COC1OC(COS(=O)(=O)c2ccc(C)cc2)C2OC(C)(C)OC2C1OS(=O)(=O)c1ccc(C)cc1` (stereo not given), the growth inhibition is 84.2% (active).

Turning to `c1ccc(-c2cc3c4ccccc4ccn3c2)cc1`, the growth inhibition was 3.65%.

In the case of `NC(=O)N/N=C/c1cccc(O)c1O`, the growth inhibition is -10.2%.

In the case of `N#Cc1cc([N+](=O)[O-])ccc1NC(=O)C(=O)C(C(=O)c1ccc2ccccc2c1)C1OCc2ccccc21` (stereo not given), the growth inhibition was 36.1%.

In the case of `CCCCCCCCCCCCCCCCCCC(CO)CO`, the growth inhibition is -45%.

For `C/C=C/C(=O)NN`, the growth inhibition was -21.2%.

On to `COc1cc(C(=O)NN(C)C)cc(OC)c1OC`, for which the growth inhibition is 10.8%.

In the case of `N#CCCOC(=O)Nc1ccccc1`, the growth inhibition was -40.6%.

As for `CC1OC(n2ccc3ccc([N+](=O)[O-])cc32)C(O)C(O)C1O` (stereo not given), the growth inhibition was -12.2%.

Regarding `COC(=O)NCc1nc2cc3c[nH][nH]c3cc2n1`, the growth inhibition is -16%.

`C[S+]1Cc2nc3ccccc3n2C1c1c(F)cccc1F` (stereo not given): the growth inhibition was 12.8%.

`C=CC1C(C(=O)Nc2ccccc2)CN1C` (stereo not given): the growth inhibition is 18.3%.

As to `COc1ccc(CN2CCCN(Cc3ccc(OC)cc3OC)C2c2cc(OC)ccc2OC)c(OC)c1`, the growth inhibition was 10.5%.

`CCCCCCCCOC(=O)Nc1cccc2ccccc12`: the growth inhibition was -39.7%.

Turning to `Nc1nc(O)c(N)c(=O)[nH]1`, the growth inhibition was -17.8%.

As for `c1ccn2cncc2c1`, the growth inhibition was 23.1%.

For `Cc1cc(N(CCC#N)CCC#N)ccc1C=Nc1ccc(C(=O)NN2C(=O)/C(=C/c3ccc(N(CCC#N)CCC#N)cc3)N=C2c2cc([N+](=O)[O-])ccc2Cl)cc1`, the growth inhibition is 24%.

Take `CC1(C)N=C(C(N)=O)c2[nH]cnc2N1`: the growth inhibition was 13.3%.

`COc1cc(OC)c(OC)cc1/C=N/N=C(\N)NO`: the growth inhibition is 3.05%.

For `CC1=CC(C(O)C(C)C)C(C)(Cc2ccc(C)cn2)NC1c1ccccc1` (stereo not given), the growth inhibition was 15.2%.

As for `CCN(CC)Cc1cc(OC)c(OC)c(OC)c1`, the growth inhibition was -50.9%.

`Cc1cc(=O)[nH]c(Nc2nc3ccccc3[nH]2)n1`: the growth inhibition is 20.8%.

As to `Oc1ccc(-c2csc(NNC3=NC/C(=C/c4ccc5c(c4)OCO5)S3)n2)cc1O`, the growth inhibition was -11.4%.
